Screening results as filed in PubChem.
GPR151 ag – human GPR151 activation. Q8TDV0. PathHunter beta-arrestin GPR151 cells, luminescence. activation, % at 11.2 µM. 650,000 tested, 1% active. AID 1508602; in the data active = activation above about 4.9%
Target sequence (Q8TDV0 whole entry, looked up): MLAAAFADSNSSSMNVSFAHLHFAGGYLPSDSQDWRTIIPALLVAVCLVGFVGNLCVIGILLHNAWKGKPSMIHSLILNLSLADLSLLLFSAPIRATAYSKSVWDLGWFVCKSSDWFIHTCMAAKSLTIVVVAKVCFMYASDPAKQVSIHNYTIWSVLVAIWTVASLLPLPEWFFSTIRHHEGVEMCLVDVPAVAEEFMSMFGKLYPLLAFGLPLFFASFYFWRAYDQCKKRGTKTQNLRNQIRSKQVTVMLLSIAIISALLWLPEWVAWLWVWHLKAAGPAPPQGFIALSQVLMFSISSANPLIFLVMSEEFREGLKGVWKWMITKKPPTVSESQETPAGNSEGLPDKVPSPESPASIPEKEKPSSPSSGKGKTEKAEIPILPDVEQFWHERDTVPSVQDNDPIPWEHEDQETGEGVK
TEAD-YAP block – TEAD-YAP interaction inhibition; HEK-TIYL cells, TEAD-Gal4/YAP UAS-luciferase luminescence; inhibition, % at 9.12 µM; 640,000 tested, 1.4% active; AID 1259422; in the data active = inhibition above about 32%
MITF primary – inhibitors of human MITF; inhibition, % at 2.6 µM; AlphaScreen MITF homodimerization, bead proximity signal; 650,000 tested, 0.91% active; O75030; AID 1259374; in the data active = inhibition above about 50%
FBW7 activator – activators of human E3 ligase FBW7; AlphaScreen FBW7–phospho-cyclin E peptide binding, activator screen; normalized activity (activation), % at 26.1 µM; AID 1259310; 650,000 tested, 0.13% active; in the data active = normalized activity above about 1.9%;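 note: purified mutant Fbw7 with reduced substrate affinity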
Of the large screens only hits and unclear results are named; the others gave an inactive call. Most compounds without a hit are left out; they make up all but 3.4% or so of the library.

CCS(=O)(=O)N1CCN(Cc2nc(-c3ccc(Cl)cc3)cs2)CC1	TEAD-YAP block 32.9
c1ccc(CN2CCC(Nc3nc(N4CCOCC4)nc4c3ncn4-c3ccsc3)CC2)cc1	TEAD-YAP block 44
COc1cc(CO)c(Br)cc1O	none
Cn1cc(CNc2nncc(-c3ccc4ccccc4c3)n2)cn1	TEAD-YAP block 33.6
Cn1cc(S(=O)(=O)N2CCc3ccccc32)cc1C(=O)NC(C)(C)C	TEAD-YAP block 37
COc1cc(C(=O)Nc2ccccc2-c2nc3ccccc3s2)cc(OC)c1OC	TEAD-YAP block 53.1
CC(C)N(CCNc1nc(-c2cccc(N)c2)nc2c1ncn2C(C)C)C(C)C	TEAD-YAP block 53
CC/C=C\C/C=C\C/C=C\CCCCCCCC(=O)OCC	none (no result: TEAD-YAP block, FBW7 activator)
CCOc1ccc(C2=CC(c3ccccc3C)c3ccccc3O2)cc1 (stereo not drawn)	none
Cn1c(-c2ccc3c(c2)OCO3)cn2cc(-c3cccc([N+](=O)[O-])c3)nc12	TEAD-YAP block 98
CC(=O)N(C1=C(N2CCCC2)C(=O)c2ccccc2C1=O)c1cccc(F)c1	TEAD-YAP block 42
O=C1CC(C(=O)Nc2nc3ccc(Cl)cc3s2)c2ccccc21 (stereo not drawn)	none
CC(Oc1cccc2ccccc12)C(=O)N/N=C/c1cc([N+](=O)[O-])ccc1O (stereo not drawn)	TEAD-YAP block 37
COc1ccc(-c2cc(=O)oc3cc(O)c(Cl)cc23)cc1	none
O=C(Nc1ccc(N2CCCN(C(=O)C3CC3)CC2)cc1)c1ccc(-n2cccc2)cc1	TEAD-YAP block 32.6
OCCC1CCCCN1c1ccnc2c(-c3ccc4c(c3)OCO4)cnn12 (stereo not drawn)	TEAD-YAP block 42.6
CCOC(=O)N1CCc2c(sc(NCc3ccc(OCC)cc3)c2C(=O)Nc2ccccc2OCC)C1	none
CC(=O)c1ccc(-c2ccc(N)c(C(=O)c3ccccc3)c2)cc1	TEAD-YAP block 58
O=C(CSc1nnc(-c2ccccc2)n1-c1ccccc1)Nc1ccc2nc(SCC(=O)N3CCOCC3)sc2c1	none
CN(c1ccccc1)c1ccc(C2NN=C(c3ccccc3)S2)cc1 (stereo not drawn)	FBW7 activator 2.1
O=C(/C=C/c1ccc(Br)cc1)Nc1ccccn1	TEAD-YAP block 35
O=C(NCc1ccccc1)/C(=C\c1ccc(Cl)cc1)NC(=O)c1ccco1	none
Fc1ccc(C2Nc3ccc(Br)cc3C(c3ccccc3)O2)cc1 (stereo not drawn)	none
Cc1cc(=O)oc2cc(OC(C)C(=O)NC(N)=O)ccc12 (stereo not drawn)	none
COc1ccccc1-c1cc(C(=O)NC2CCCC2)[nH]n1	none
CCCN(C(=O)CCl)C1CCS(=O)(=O)C1 (stereo not drawn)	TEAD-YAP block 50
CCCC(=O)N(Cc1ccccc1)c1nc2c(OC)ccc(C)c2s1	none
COc1cc(CN2CCN(c3ccc([N+](=O)[O-])cc3)CC2)ccc1O	none
CC(C)=C1CCC2(C)OC(=O)C(Cc3ccccn3)C12C (stereo not drawn)	none
COc1ccccc1-n1c(=S)sc2c(=O)n(-c3ccccc3)c(SCc3ccccc3F)nc21	none
CCOC(=O)C1=C(C)NC(=O)NC1c1ccc([N+](=O)[O-])cc1 (stereo not drawn)	none
O=C(NNS(=O)(=O)c1ccc2ccccc2c1)c1ccc(Br)cc1	none
NC(C(=O)Nc1ccc(-c2ccncn2)cc1)c1ccc(F)cc1F (stereo not drawn)	none
O=C(CCc1ccccc1)Nc1nnc(Cc2ccc3c(c2)OCCO3)o1	none
O=C(c1ccco1)N1CCN(c2ncc(-c3ccccc3CO)n3ccnc23)CC1	FBW7 activator 6.7
CCOc1ccc(C2NN=C(c3ccccc3)S2)cc1 (stereo not drawn)	TEAD-YAP block 70.9
O=C(CSc1nncs1)Nc1ccc(OCc2ccccc2)cc1	FBW7 activator 12
COc1cccc2c1OC1(CCCCC1)N1N=C(c3ccc(C)o3)CC21 (stereo not drawn)	none
COc1ccc(NS(=O)(=O)c2ccc3ccccc3c2)c2ncccc12	none
O=c1c(CN2CCc3ccccc3C2)coc2ccccc12	TEAD-YAP block 34.0
COCCN(Cc1cccnc1)C(Cc1ccccc1)C1CCN(Cc2cnn(C)c2)CC1 (stereo not drawn)	FBW7 activator 7.6
CN(C)c1cccc(Nc2nccc(Nc3ccc(N4CCOCC4)cc3)n2)c1	TEAD-YAP block 39
CC1(C)CC(=O)C2=C(C1)OC(c1ccccc1Cl)C(C#N)=C2N (stereo not drawn)	none
NS(=O)(=O)c1ccc(CCNC(=O)CSc2nc3ccccc3c(=O)n2CCCC(=O)NCC2CCCO2)cc1 (stereo not drawn)	none
O=C(/C=C/Nc1ccc(Br)cc1F)c1ccccc1	TEAD-YAP block 84
Clc1ccccc1-c1nc(N2CCOCC2)c2ccccc2n1	FBW7 activator 2.6
COC(=O)c1c(C)oc2ccc(N(C(=O)c3ccncc3)S(=O)(=O)c3ccc(Cl)cc3)cc12	none
CC[n+]1ccc(/C=C2\C=Cc3ccccc3N2C)cc1	TEAD-YAP block 85
COc1ccccc1NC(=O)c1ccc(OC(=S)N(C)C)cc1	FBW7 activator 2.3
COc1ccc(-c2cnnc(NCCCN3CCCC3=O)n2)cc1	none
NC(=O)C1(N2CCCCC2)CCN(C(=O)c2cn(-c3ccc(F)cc3F)c(=O)c3ccccc23)CC1	none
Cc1ccc(S(=O)(=O)N(C)C)cc1NC(=O)C(C)OC(=O)c1ccc(CO)cc1 (stereo not drawn)	none
CCOc1ccccc1OCC(=O)N/N=C1\CCCC(=O)C1	TEAD-YAP block 47.8
c1ccc(-n2cnc3c(NCc4nc5ccccc5[nH]4)nc(Nc4ccc5ncccc5c4)nc32)cc1	FBW7 activator 23.4
COc1ccc(/C=N/Nc2nc3ccccc3s2)cc1	TEAD-YAP block 34
CS(=O)(=O)N(CC(N)=O)c1cccc([N+](=O)[O-])c1	none
CC(=O)c1ccccc1OCC(O)CN1CC(C)OC(C)C1 (stereo not drawn)	none
c1cc(Cn2cncn2)cc(Nc2nccc(-c3cncc(N4CCOCC4)c3)n2)c1	TEAD-YAP block 92
CN1C(=O)/C(=C\c2ccc(N3CCCC3)cc2)C(=O)N(c2ccccc2)C1=O	none
Cn1cnnc1SCC(=O)C(C)(C)C	none
CN1CCN(Cc2cccc(Oc3ccccc3)c2)CC1	none
O=C1NC(=S)S/C1=C/c1ccc[nH]1	TEAD-YAP block 48.8
O=C(NC1CCN(Cc2ccccc2)CC1)c1ccc2nc3ccccc3c(=O)n2c1	none
COc1ccc(CNc2ccc(C(=O)Nc3ccc(C)cc3C)cc2[N+](=O)[O-])cc1	TEAD-YAP block 56
CCC(=O)Oc1ccc(/C=C(/C#N)c2nc3ccccc3[nH]2)cc1OC	none
Oc1c(I)cc(I)c2cccnc12	TEAD-YAP block 52
Cc1ccc(C(=O)NCCc2ccc(S(N)(=O)=O)cc2)c(NCc2cccnc2)n1	none
Cc1nc2sc(C(=O)Nc3nc4ccccc4s3)c(N)c2c(C)c1C	TEAD-YAP block 96
Cc1ccccc1Nc1nc(-c2c(C)nc3sccn23)cs1	none
CCCn1nnc(NC(=O)c2ccc(OCC)c([N+](=O)[O-])c2)n1	none
COc1cccc(/C=N/Nc2ncccc2[N+](=O)[O-])c1O	TEAD-YAP block 98
